Measured values taken from PubChem BioAssay (EPA / NIEHS).
Calls of active or inactive are those of the source. The calls were made as follows: active = hit-call score of the fitted dose curve at least 0.9, where 1 is the maximum; inactive = score below 0.9.

What was measured:
Conditions in all cases: mRNA level, 48 h; actives raise or lower the signal
[1] = read-out: growth arrest and DNA damage 45 (GADD45G), GADD45G (gene 10912); experiment: LTEA_HepaRG_GADD45G: Life Technologies and Expression Analysis (LTEA) Assay for growth arrest and DNA damage 45 (GADD45G) using HepaRG (AID 2283499)
Outline: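 Human hepatic HepaRG line treated 48 h with chemicals (eight concentrations, half-log steps from 100 uM); transcript induction or repression of GADD45G scored by qRT-PCR versus DMSO vehicle.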

[2] = read-out: Glutamate-cysteine ligase regulatory (GCLM), GCLM (gene 2730); experiment: LTEA_HepaRG_GCLM: Life Technologies and Expression Analysis (LTEA) Assay for Glutamate-cysteine ligase regulatory (GCLM) using HepaRG (AID 2283500)
Outline: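 Differentiated human HepaRG cells exposed 48 h in serum-free induction medium to 8-point half-log concentrations (top 100 uM, 0.5% DMSO), in duplicate. GCLM mRNA quantified by qRT-PCR, normalized to ACTB, GAPDH, POLR2A; bidirectional fitting versus DMSO.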

[3] = read-out: Glutathione S-transferase M3 (GSTM3), GSTM3 (gene 2947); experiment: LTEA_HepaRG_GSTM3: Life Technologies and Expression Analysis (LTEA) Assay for Glutathione S-transferase M3 (GSTM3) using HepaRG (AID 2283501)
Outline: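 Changes in GSTM3 expression, an oxidative-stress marker, were scored by bidirectional curve fitting against 0.5% DMSO vehicle. Human HepaRG cultures received chemicals for 48 h in duplicate, highest concentration 100 uM with half-log dilutions.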

[4] = read-out: Heat shock 70 kDa protein 1 (HSPA1A), gene 3303; experiment: LTEA_HepaRG_HSPA1A: Life Technologies and Expression Analysis (LTEA) Assay for Heat shock 70 kDa protein 1 (HSPA1A) using HepaRG (AID 2283502)
Outline: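 Differentiated human HepaRG cells in serum-free induction medium were exposed in duplicate for 48 h to eight concentrations (top 100 uM, half-log steps, 0.5% DMSO). HSPA1A mRNA was quantified by qRT-PCR, normalized to ACTB, GAPDH and POLR2A, and fitted bidirectionally against DMSO.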

[5] = read-out: 3-Hydroxy-3-Methylglutaryl-CoA Synthase 2 (HMGCS2), HMGCS2 (gene 3158); experiment: LTEA_HepaRG_HMGCS2: Life Technologies and Expression Analysis (LTEA) Assay for 3-Hydroxy-3-Methylglutaryl-CoA Synthase 2 (HMGCS2) using HepaRG (AID 2283504)
Outline: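 Expression of HMGCS2 in human HepaRG liver cells is measured by qRT-PCR 48 h after dosing (highest 100 uM, half-log series, 0.5% DMSO). Values come from bidirectional concentration-response fitting with DMSO as baseline.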

HGF (gene 3082) = experiment: LTEA_HepaRG_HGF: Life Technologies and Expression Analysis (LTEA) Assay for Hepatocyte Growth Facto (HGF) using HepaRG (AID 2283505)
Outline: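 Gain or loss of HGF mRNA in human HepaRG liver cells after 48 h chemical exposure; eight concentrations up to 100 uM with 0.5% DMSO vehicle, quantified by TaqMan qRT-PCR.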

[6] = read-out: Insulin Like Growth Factor 1 (IGF1), IGF1 (gene 3479); experiment: LTEA_HepaRG_IGF1: Life Technologies and Expression Analysis (LTEA) Assay for Insulin Like Growth Factor 1 (IGF1) using HepaRG (AID 2283506)
Outline: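 Differentiated human HepaRG cells were dosed for 48 h in serum-free induction medium with 0.5% DMSO, eight half-log concentrations up to 100 uM, in duplicate. IGF1 mRNA was quantified by qRT-PCR normalized to ACTB, GAPDH, POLR2A; bidirectional fitting versus DMSO.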

[7] = read-out: Intercellular Adhesion Molecule 1 (ICAM1), ICAM1 (gene 3383); experiment: LTEA_HepaRG_ICAM1: Life Technologies and Expression Analysis (LTEA) Assay for Intercellular Adhesion Molecule 1 (ICAM1) using HepaRG (AID 2283507)
Outline: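 Gain or loss of transcript in HepaRG hepatic cells is quantified by qRT-PCR after 48 h chemical exposure (up to 100 uM, half-log steps), with DMSO as baseline.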

[8] = read-out: Insulin-like growth factor-binding protein 1 (IGFBP1), IGFBP1 (gene 3484); experiment: LTEA_HepaRG_IGFBP1: Life Technologies and Expression Analysis (LTEA) Assay for Insulin-like growth factor-binding protein 1 (IGFBP1) using HepaRG (AID 2283508)
Outline: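 mRNA induction or loss was quantified by qRT-PCR after 48 h chemical exposure of human HepaRG cells, with 0.5% DMSO as vehicle and baseline. Concentration-response over eight points up to 100 uM.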

[9] = read-out: Interleukin 6 (IL6), IL6 (gene 3569); experiment: LTEA_HepaRG_IL6: Life Technologies and Expression Analysis (LTEA) Assay for Interleukin 6 (IL6) using HepaRG (AID 2283509)
Outline: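 Differentiated human HepaRG cells, plated 48 h then switched to serum-free induction medium, were exposed in duplicate for 48 h to eight half-log concentrations up to 100 uM in 0.5% DMSO. IL6 mRNA measured by qRT-PCR, normalized to ACTB/GAPDH/POLR2A.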

[10] = read-out: Interleukin 6 Receptor (IL6R), IL6R (gene 3570); experiment: LTEA_HepaRG_IL6R: Life Technologies and Expression Analysis (LTEA) Assay for Interleukin 6 Receptor (IL6R) using HepaRG (AID 2283510);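 as to AC50: TaqMan qRT-PCR signal normalized to ACTB GAPDH and POLR2A housekeeping genes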
Outline: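 Differentiated human HepaRG cells, plated 48 h then switched to serum-free induction medium, were dosed in duplicate for 48 h at eight half-log concentrations up to 100 uM in 0.5% DMSO. IL6R mRNA quantified by qRT-PCR, normalized to ACTB/GAPDH/POLR2A; bidirectional fit versus DMSO.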

[11] = read-out: Potassium channel subfamily K member 1 (KCNK1), KCNK1 (gene 3775); experiment: LTEA_HepaRG_KCNK1: Life Technologies and Expression Analysis (LTEA) Assay for Potassium channel subfamily K member 1 (KCNK1) using HepaRG (AID 2283511)
Outline: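 Differentiated human HepaRG cells in serum-free induction medium were exposed in duplicate for 48 h to 8 half-log concentrations up to 100 uM in 0.5% DMSO. KCNK1 mRNA was measured by TaqMan qRT-PCR, normalized to ACTB, GAPDH and POLR2A, and fitted bidirectionally versus DMSO.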

[12] = read-out: Keratin 19 (KRT19), KRT19 (gene 3880); experiment: LTEA_HepaRG_KRT19: Life Technologies and Expression Analysis (LTEA) Assay for Keratin 19 (KRT19) using HepaRG (AID 2283512)
Outline: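 Gene-expression endpoint in the human liver line HepaRG after 48 h exposure to up to 100 uM test chemical with 0.5% DMSO vehicle; KRT19 mRNA by qRT-PCR, analyzed bidirectionally versus DMSO.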

[13] = read-out: JUN Transcription Factor, JUN (gene 3725); experiment: LTEA_HepaRG_JUN: Life Technologies and Expression Analysis (LTEA) Assay for JUN Transcription Factor using HepaRG (AID 2283513)
Outline: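 Differentiated HepaRG cells were exposed to chemicals for 48 h in serum-free induction medium, 8 concentrations from 100 uM in half-log steps, 0.5% DMSO vehicle, in duplicate. JUN mRNA was quantified by TaqMan qRT-PCR, normalized to ACTB, GAPDH, POLR2A.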

[14] = read-out: Lipase C (LIPC), LIPC (gene 3990); experiment: LTEA_HepaRG_LIPC: Life Technologies and Expression Analysis (LTEA) Assay for Lipase C (LIPC) using HepaRG (AID 2283514)
Outline: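 Differentiated human HepaRG cells in serum-free induction medium were exposed in duplicate for 48 h to eight concentrations (top 100 uM, half-log steps, 0.5% DMSO). LIPC mRNA was quantified by TaqMan qRT-PCR, normalized to ACTB, GAPDH and POLR2A, with bidirectional fitting versus DMSO.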

[15] = read-out: Lipoprotein lipase (LPL), LPL (gene 4023); experiment: LTEA_HepaRG_LPL: Life Technologies and Expression Analysis (LTEA) Assay for Lipoprotein lipase (LPL) using HepaRG (AID 2283515)
Outline: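 Differentiated human HepaRG cells in serum-free induction medium were exposed in duplicate for 48 h to eight half-log concentrations (top 100 uM) in 0.5% DMSO. LPL mRNA was quantified by TaqMan qRT-PCR, normalized to ACTB, GAPDH and POLR2A.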

[16] = read-out: MicroRNA 122 (MIR122), gene 406906; experiment: LTEA_HepaRG_MIR122: Life Technologies and Expression Analysis (LTEA) Assay for MicroRNA 122 (MIR122) using HepaRG (AID 2283516); also: the transcript read is the microRNA miR-122
Outline: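 Differentiated human HepaRG cells were exposed 48 h in serum-free induction medium to eight half-log concentrations (top 100 uM, 0.5% DMSO). Transcript level was measured by TaqMan qRT-PCR, normalized to ACTB, GAPDH and POLR2A, and fitted bidirectionally versus DMSO.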

[17] = read-out: matrix metalloproteinase-10 (MMP10), MMP10 (gene 4319); experiment: LTEA_HepaRG_MMP10: Life Technologies and Expression Analysis (LTEA) Assay for matrix metalloproteinase-10 (MMP10) using HepaRG (AID 2283517)
Outline: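 HepaRG, collagen I, ~100,000 cells/well; serum-free induction medium; 48 h exposure, duplicate, 8-pt half-log to 100 uM, 0.5% DMSO. Readout: TaqMan qRT-PCR, normalized to ACTB/GAPDH/POLR2A; bidirectional fit vs DMSO.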

MYC, MYC (gene 4609) = experiment: LTEA_HepaRG_MYC: Life Technologies and Expression Analysis (LTEA) Assay for MYC using HepaRG (AID 2283518)
Outline: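 Cells are thawed, plated and cultured 48 h, then treated for 48 h with test chemicals (eight half-log concentrations from 100 uM, 0.5% DMSO vehicle). RNA is isolated and MYC expression quantified by qRT-PCR against three housekeeping genes.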

[18] = read-out: Hypoxia-inducible factor 1-alpha (Homo sapiens) (UniProt Q16665); experiment: LTEA_HepaRG_HIF1A: Life Technologies and Expression Analysis (LTEA) Assay for Hypoxia-inducible factor 1 (HIF1A) Trancription factor using HepaRG (AID 2283503)
Outline: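 HepaRG, 48 h exposure, 8-pt half-log series from 100 uM, 0.5% DMSO vehicle, duplicates. Readout: HIF1A transcript by qRT-PCR (Fluidigm array), housekeeping-normalised. Bidirectional curve fit vs DMSO baseline.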

Measured: AC50

Chain of Hypoxia-inducible factor 1-alpha (Homo sapiens) (Q16665 whole entry, looked up): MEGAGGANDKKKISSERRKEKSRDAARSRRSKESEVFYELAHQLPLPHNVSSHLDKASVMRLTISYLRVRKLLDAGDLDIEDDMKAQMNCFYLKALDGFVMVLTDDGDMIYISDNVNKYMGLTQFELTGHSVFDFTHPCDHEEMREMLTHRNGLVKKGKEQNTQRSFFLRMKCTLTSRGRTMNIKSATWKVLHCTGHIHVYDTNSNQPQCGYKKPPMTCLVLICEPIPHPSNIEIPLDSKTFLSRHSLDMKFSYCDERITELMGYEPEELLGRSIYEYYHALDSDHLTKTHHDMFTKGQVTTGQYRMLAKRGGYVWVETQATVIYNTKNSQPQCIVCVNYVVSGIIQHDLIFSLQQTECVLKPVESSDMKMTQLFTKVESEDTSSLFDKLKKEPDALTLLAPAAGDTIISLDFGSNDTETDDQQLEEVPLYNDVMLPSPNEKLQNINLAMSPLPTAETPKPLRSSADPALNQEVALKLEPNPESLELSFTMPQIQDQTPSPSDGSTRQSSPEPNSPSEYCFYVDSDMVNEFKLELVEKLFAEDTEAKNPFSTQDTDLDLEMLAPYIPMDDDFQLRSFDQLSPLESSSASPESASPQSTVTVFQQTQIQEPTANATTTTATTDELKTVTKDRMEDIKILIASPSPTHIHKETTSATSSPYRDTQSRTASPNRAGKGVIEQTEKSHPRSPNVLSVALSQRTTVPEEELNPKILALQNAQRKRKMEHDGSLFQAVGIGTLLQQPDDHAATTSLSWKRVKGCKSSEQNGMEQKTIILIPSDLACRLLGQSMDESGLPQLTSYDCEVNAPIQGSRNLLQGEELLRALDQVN

COc1cc(-c2nc(NC(=O)c3cc4cc(C)cc(C)c4n3CC(=O)O)sc2CCC2CCCCC2)c(OC)cc1Cl
inactive: [7] | [11]
active: [1] 3.17 µM | [2] 19.4 µM | [3] 3.86 µM | [4] 11.1 µM | [5] 6.61 µM | HGF (gene 3082) 6.32 µM | [6] 6.45 µM | [8] 3.83 µM | [9] 4.98 µM | [10] 26.5 µM | [12] 11.4 µM | [13] 10.7 µM | [14] 6.41 µM | [15] 10.5 µM | [16] 6.1 µM | [17] 3.51 µM | MYC, MYC (gene 4609) 19.8 µM

CCCCCCCCCCCCCCCC
inactive: [1] | [2] | [3] | [4] | [5] | HGF (gene 3082) | [6] | [7] | [8] | [9] | [10] | [11] | [12] | [13] | [14] | [15] | [16] | [17] | MYC, MYC (gene 4609)

CC(C)(C)c1cc(O)c(C(C)(C)C)cc1O
inactive: [1] | [2] | [4] | HGF (gene 3082) | [11] | [13] | [15] | MYC, MYC (gene 4609)
active: [3] 50 µM | [18] 78.5 µM | [5] 78.2 µM | [6] 82.4 µM | [7] 50 µM | [8] 50 µM | [9] 75.7 µM | [10] 77.6 µM | [12] 77.4 µM | [14] 79.7 µM | [16] 79.8 µM | [17] 93.6 µM

COc1ccc(S(=O)(=O)N2C(=O)[C@@](c3ccccc3OC)(N3C[C@H](O)C[C@H]3C(=O)N(C)C)c3cc(Cl)ccc32)c(OC)c1
inactive: [12] | [13]
active: [1] 16.5 µM | [2] 78.6 µM | [3] 19.5 µM | [4] 83 µM | [5] 15.8 µM | HGF (gene 3082) 85.5 µM | [6] 81.9 µM | [7] 21.6 µM | [8] 37.2 µM | [9] 58.2 µM | [10] 13.2 µM | [11] 50 µM | [14] 15.8 µM | [15] 12.1 µM | [16] 50 µM | [17] 50 µM | MYC, MYC (gene 4609) 76.5 µM

Cc1c(C(=O)O)c(O)cc2c1C(=O)c1c(O)c([C@@H]3O[C@H](CO)[C@@H](O)[C@H](O)[C@H]3O)c(O)c(O)c1C2=O
inactive: [1] | [2] | [3] | [4] | [18] | [5] | HGF (gene 3082) | [6] | [7] | [8] | [9] | [10] | [11] | [12] | [13] | [14] | [15] | [16] | [17] | MYC, MYC (gene 4609)

CCCCCCCCCCCCCCCCCC(=O)O
inactive: [1] | [2] | [3] | [4] | [5] | HGF (gene 3082) | [6] | [7] | [8] | [9] | [10] | [11] | [12] | [13] | [14] | [15] | [16] | [17] | MYC, MYC (gene 4609)
